Common to all, as to assay type: functional
Test [1] has as its system Plasmodium falciparum. The test is described as follows: GSK_TCMDC: Inhibition of Plasmodium falciparum 3D7 in whole red blood cells, using parasite LDH activity as an index of growth. Test compounds present at 2uM.
Test [2] has as its system Plasmodium falciparum. Kind of test: GSK_TCMDC: Inhibition of Plasmodium falciparum Dd2 in whole red blood cells, using parasite LDH activity as an index of growth. Test compounds present at 2uM.
For test [3], the system named is HepG2. Kind of test: GSK_TCMDC: Percent inhibition of human HepG2 cell line. Test compounds present at 10uM.

As usually defined, the Inhibition is the change of the read-out against control, counted positive when it falls.

`Cc1cccc2nc(-c3ccc(-c4ccc(NC(=O)C5CCN(C)CC5)cc4)cc3)[nH]c12`: the Inhibition is 100% in test [1], 92% in test [2] and 28% in test [3].

As for `O=C(O)C(F)(F)F.O=[N+]([O-])c1cccc(CNCC2CCN(CCc3ccccc3)CC2)c1`, the Inhibition in test [1] worked out at 98%; in test [2], 11%; in test [3] it was 15%.

Regarding `Cc1ccccc1CNc1ccc2nc(N)nc(N)c2c1`, the Inhibition is listed as 100% in test [1], 90% in test [2] and 59% in test [3].

For the compound `COc1cc2nc(NCC3CCN(C(=O)c4ccc(-c5ccc(C(=O)N(C)C)cc5C)cc4)CC3)nc(N)c2cc1OC`, the Inhibition in test [1] came out at 100%; in test [2], 34%; in test [3], 2%.

As for `Cc1[nH]c(C)c(-c2ccc(Oc3cccc(Cl)c3)cc2)c(=O)c1Br`, the values for the Inhibition in test [1], in test [2] and in test [3] were 98%, 97% and 46%, respectively.

`COc1ccccc1-c1csc(C(=O)NCC2CCN(Cc3ccc(C(C)C)cc3)C2)c1.O=C(O)C(F)(F)F` (stereo unspecified): the Inhibition in test [1] is recorded as 81%; in test [2], 6%; in test [3], 24%.

For `COc1ccc(CNCc2ccsc2)cc1-c1ccc(OC)c(S(=O)(=O)NCCN2CCCC2)c1.O=C(O)C(F)(F)F`, the Inhibition amounted to 97% in test [1], 62% in test [2] and 18% in test [3].

Regarding `COc1cc(Cc2cnc(N)nc2N)cc(OCCCc2cc(OCc3ccccc3)no2)c1OC`, the Inhibition in test [1] stood at 86%; in test [2], 4%; in test [3], 30%.

Turning to `CC(C)OCCCNC(=O)c1nc(-c2cccc(C(F)(F)F)c2)sc1C(C)C`, the Inhibition was found to be 94% in test [1], 34% in test [2] and 0% in test [3].

In the case of `Cc1ccc(NC(=O)c2ccc3ncccc3c2)cc1OC1CCN(Cc2ccc(F)cc2)C1.O=C(O)C(F)(F)F` (stereo unspecified), the Inhibition in test [1] is recorded as 83%; in test [2], 28%; in test [3], 11%.

`CC(C)Sc1nncc(-c2cnnc(SC(C)C)n2)n1`: the Inhibition in test [1] is 100%; in test [2], 100%; in test [3], 0%.

Regarding `COc1ccc(CN2CCC(C(=O)Nc3cccc(-c4cccc(Cl)c4)c3)CC2)cc1O`, the results for the Inhibition in test [1], in test [2] and in test [3] were 91%, 0% and 25%, respectively.

On to `CCCc1ccc(Nc2nc(C)cc(N(CC)CCCN3CCCCC3)n2)cc1.O=C(O)C(F)(F)F`, for which the figures for the Inhibition in test [1], in test [2] and in test [3] were 100%, 95% and 48%, respectively.

For the compound `CCCCCN1CCCN(Cc2cccc(NC(=O)c3ccc(-c4ccccc4)cc3)c2)CC1.O=C(O)C(F)(F)F`, the figures for the Inhibition in test [1], in test [2] and in test [3] were 95%, 15% and 23%, respectively.

In the case of `CCCn1cc2c(ccc3nc(N)nc(N)c32)n1`, the Inhibition in test [1] turned out to be 95%; in test [2] it was 0%; in test [3], 65%.

For the compound `CCCN1CCN(CC(O)CNC(=O)Nc2ccc(Cl)cc2)CC1.O=C(O)C(F)(F)F` (stereo unspecified), the Inhibition in test [1] is listed as 100%; in test [2], 100%; in test [3] it was 6%.

Take `Cc1cc(CNC(c2ccccc2)C2CCC2)cc(C)c1O` (stereo unspecified): the figures for the Inhibition in test [1], in test [2] and in test [3] were 94%, 48% and 78%, respectively.

As to `COc1ccccc1CCNc1nc(C)cc(NCCC(=O)Nc2ccccc2)n1.O=C(O)C(F)(F)F`, the Inhibition in test [1] stood at 100%; in test [2] it was 24%; in test [3], 7%.

Take `Cc1c(F)cc(C(=O)NC2CC2)cc1-c1ccc2c(cnn2S(=O)(=O)c2ccc(F)c(F)c2)c1`: the values for the Inhibition in test [1], in test [2] and in test [3] were 91%, 76% and 49%, respectively.

In the case of `Cc1noc(C)c1-c1ccc2c(Nc3cccc4c3-c3ccccc3C4=O)c(C(=O)NCc3ccccc3I)cnc2c1`, the Inhibition in test [1] came to 99%; in test [2], 99%; in test [3], 27%.

With `CC(C)C[C@H](NC(=O)c1cc2cc(OCCN3CCNCC3)ccc2o1)C(=O)NC1CC[C@@H](C)N(C(=O)Nc2ccc(Cl)cc2)CC1=O.O=C(O)C(F)(F)F` (stereo partly specified), the Inhibition in test [1] turned out to be 90%; in test [2], 92%; in test [3] it was 0%.

With `Fc1ccc(NC(S)=NN=Cc2ccccn2)cc1`, the Inhibition in test [1] turned out to be 95%; in test [2] it was 67%; in test [3] it was 56%.

As to `CCNCc1ccc(-c2cccc(-c3nc4ccccc4[nH]3)c2)cc1.O=C(O)C(F)(F)F`, the values for the Inhibition in test [1], in test [2] and in test [3] were 100%, 18% and 26%, respectively.

As to `COc1ccc(-c2cnc3ccc(NC4CCC(O)CC4)nn23)cn1` (stereo unspecified), the figures for the Inhibition in test [1], in test [2] and in test [3] were 98%, 73% and 54%, respectively.

In the case of `CCCN(CCC)C(C)CCC(C)Nc1c2ccc(Cl)cc2nc2ccc(OC)cc12.Cl` (stereo unspecified), the Inhibition in test [1] worked out at 100%; in test [2], 99%; in test [3] it was 41%.

On to `COc1ccc(CNCc2ccccc2)cc1-c1ccc(S(=O)(=O)NCCN2CCCC2)s1.O=C(O)C(F)(F)F`, for which the values for the Inhibition in test [1], in test [2] and in test [3] were 100%, 62% and 32%, respectively.

As to `O=C(Cc1c[nH]cn1)Nc1ccc(-c2ccc(-c3nc4ccccc4[nH]3)s2)cc1`, the Inhibition was 90% in test [1], 34% in test [2] and 44% in test [3].

Consider `CCCCc1ccc(S(=O)(=O)Nc2ccc3c(c2)CCN(Cc2c[nH]c4cnccc24)CC3)cc1.O=C(O)C(F)(F)F`, for which the Inhibition in test [1] is on record as 99%; in test [2], 12%; in test [3], 41%.

In the case of `Cc1ccccc1C1CCN(C2CCC(NC(=O)/C=C/c3cccc(Cl)c3F)CC2)CC1` (stereo unspecified), the Inhibition in test [1] worked out at 100%; in test [2] it was 37%; in test [3] it was 87%.

Take `Cc1n[nH]c2cc(Nc3ccnc(Nc4cccc(CN5CCOCC5)c4)n3)ccc12`: the values for the Inhibition in test [1], in test [2] and in test [3] were 83%, 0% and 33%, respectively.

Take `COc1ccc(NC(=O)NCC2CCCN(CCCCCNC(=O)/C=C/c3ccc(Cl)c(Cl)c3)C2)c(OC)c1` (stereo unspecified): the values for the Inhibition in test [1], in test [2] and in test [3] were 95%, 0% and 8%, respectively.

Regarding `CC1(C)NC(N)=NC(=N)N1OCc1cc(Cl)c(Cl)cc1CON1C(=N)N=C(N)NC1(C)C`, the Inhibition in test [1] came to 98%; in test [2], 100%; in test [3] it was 36%.
